# Assay results from PubChem BioAssay.
# Where “and” joins values, the source holds several entries; their conditions need not be identical. Identical values can stand only once. Calls of active or inactive are those of the source.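 Rule for the calls, unless noted: active = inhibition at or above 50% relative to wild type and mutant plate controls; inactive = inhibition below 50%.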
# What was measured:
# [1] = inhibitors of TNFa-induced NFkB p65 translocation, primary screen, imaging, HUVEC, MLSMR starter and 10KST1 sets (AID 438;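 active = inhibition above 20% together with a positive visual image hit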;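 note: compound added about 3h40 before a 20 min TNFalpha stimulation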;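 for inhibition: signal is the nuclear over cytoplasmic p65 intensity ratio per well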); details: HUVEC TNFa-induced p65 nuclear translocation; cell count: measured here: nuclei count (cytotoxicity indicator), at 2.08 µM; inhibition: at 2 µM, stronger effect = higher value, 0% TNFa-plus-vehicle, 100% no-TNFa wells
# [2] = inhibitors of mutant huntingtin aggregation, primary screen, imaging, exon1htt(103Q)mCFP cells, high-content imaging (AID 483;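 active = visual image review flags a hit and inhibition of aggregation exceeds 20%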;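 note: compound exposure lasted 3 days before fixation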;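 for nuclei count: percent of the per-plate median nuclei count of sample wells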); details: exon1htt(103Q)mCFP cell line, aggregate imaging, at 2 µM; inhibition of aggregation: stronger effect = higher value; nuclei count: measured here: cell count, toxicity
# [3] = inhibitors of E-selectin induction by TNFa, primary screen, imaging, HUVEC, immunofluorescence, MLSMR starter and 10KST1 sets (AID 487;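 active = visually confirmed hit in the image check and inhibition above 20%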;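 for inhibition: signal is fraction of cell area covered by stained E-selectin grains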;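 for nuclei count: 100% = median nuclei count of all wells on the same plate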); details: HUVEC TNFalpha-induced E-selectin immunofluorescence imaging, at 2 µM; inhibition: stronger effect = higher value; nuclei count: measured here: cell number, toxicity
# [4] = DUSP6 inhibitors restoring Erk phosphorylation by chemical complementation, primary imaging in DUSP6-transfected HeLa (AID 609;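 active = compounds giving at least 50% inhibition in the cell-based MKP-3 phosphatase rescue imaging test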;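 for inhibition: phospho-Erk level distribution per well compared with pooled transfected vehicle control wells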); details: HeLa MKP-3 transfected, phospho-Erk imaging KS statistic, at 10 µM, cells stimulated with TPA for 15 min
# [5] = molecular target: Dual specificity protein phosphatase 6 (Homo sapiens) (UniProt Q16828); assay: as above; details: HeLa MKP-3 transfected, phospho-Erk imaging KS statistic; at 10 µM; stronger effect = higher value; cells stimulated with TPA for 15 min
# Dual specificity protein phosphatase 6 (Homo sapiens), sequence (Q16828 whole entry, looked up): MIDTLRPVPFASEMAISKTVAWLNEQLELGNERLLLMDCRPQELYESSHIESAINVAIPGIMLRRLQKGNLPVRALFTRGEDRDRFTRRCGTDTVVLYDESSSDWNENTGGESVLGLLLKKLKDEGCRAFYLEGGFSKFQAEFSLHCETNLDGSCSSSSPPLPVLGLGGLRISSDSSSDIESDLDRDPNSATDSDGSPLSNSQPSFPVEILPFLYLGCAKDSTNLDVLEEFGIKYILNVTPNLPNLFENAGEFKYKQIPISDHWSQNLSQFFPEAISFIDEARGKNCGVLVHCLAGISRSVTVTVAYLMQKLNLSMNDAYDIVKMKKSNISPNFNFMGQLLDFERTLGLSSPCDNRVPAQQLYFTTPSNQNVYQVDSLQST
# [6] = molecular target: Voltage-gated potassium channel subunit beta-2 (Rattus norvegicus) (UniProt P62483); assay: KvBeta enzyme negative modulators, primary screen, biochemical, NADPH fluorescence (AID 622;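 active = fluorescence slope higher than the sample average by over 3 SD, cut at about -0.22 in these data, passing the limit was not always enough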;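 note: slope of raw intensity against log time taken from 70 to 1610 s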); details: recombinant KvBeta, 4-cyanobenzaldehyde reduction, at 10 µM, stronger effect = higher value
# Voltage-gated potassium channel subunit beta-2 (Rattus norvegicus), sequence (P62483 whole entry, looked up): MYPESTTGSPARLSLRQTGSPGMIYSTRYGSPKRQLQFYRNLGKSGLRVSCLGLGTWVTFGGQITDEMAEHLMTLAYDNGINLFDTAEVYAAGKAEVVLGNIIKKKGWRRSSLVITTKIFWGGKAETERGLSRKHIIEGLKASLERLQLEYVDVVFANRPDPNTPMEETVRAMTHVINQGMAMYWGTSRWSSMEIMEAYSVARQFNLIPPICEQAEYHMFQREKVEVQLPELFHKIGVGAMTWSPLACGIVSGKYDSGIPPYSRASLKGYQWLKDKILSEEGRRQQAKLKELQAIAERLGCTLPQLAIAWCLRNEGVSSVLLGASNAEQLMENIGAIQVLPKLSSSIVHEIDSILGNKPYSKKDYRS
# [7] = molecular target: Voltage-gated potassium channel subunit beta-2 (Rattus norvegicus) (UniProt P62483); assay: KvBeta positive modulators, primary screen, biochemical, NADPH fluorescence (AID 623;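 active = NADPH fluorescence slope more negative than the mean of all samples by about 3 SD, 99.7% confidence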;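 note: fluorescence intensity change per second fitted from 20 to 320 s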); details: Recombinant KvBeta, NADPH fluorescence decrease slope, 10 min; at 10 µM; stronger effect = lower value
# [8] = molecular target: Alpha-2C adrenergic receptor (Homo sapiens) (UniProt P18825); assay: modulators of alpha2C/GIRK thallium flux, primary screen, cell-based, HEK293 alpha2C/GIRK1/2 (AID 624;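 active = fluorescence slope after compound addition differing from the mean of all screened samples at 99.7% confidence, in either direction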;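 note: slope of fluorescence ratio to pre-addition baseline per second over 15 to 24 s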); details: thallium flux BTC fluorescence, at 10 µM, actives lie on both sides
# Alpha-2C adrenergic receptor (Homo sapiens), sequence (P18825 whole entry, looked up): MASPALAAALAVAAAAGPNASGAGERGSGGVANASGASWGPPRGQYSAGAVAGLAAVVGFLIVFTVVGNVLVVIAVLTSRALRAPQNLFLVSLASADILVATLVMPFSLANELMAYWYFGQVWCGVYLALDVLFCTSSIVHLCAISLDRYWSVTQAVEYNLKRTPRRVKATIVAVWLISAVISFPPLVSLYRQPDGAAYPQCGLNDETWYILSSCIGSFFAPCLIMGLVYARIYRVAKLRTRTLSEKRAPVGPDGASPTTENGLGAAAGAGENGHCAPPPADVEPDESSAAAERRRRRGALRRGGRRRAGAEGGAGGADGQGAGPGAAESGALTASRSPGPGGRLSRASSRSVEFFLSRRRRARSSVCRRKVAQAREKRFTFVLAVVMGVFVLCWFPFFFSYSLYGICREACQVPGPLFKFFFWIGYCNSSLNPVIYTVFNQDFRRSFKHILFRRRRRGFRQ
# [9] = inhibitors of larval lipid processing in zebrafish, primary screen, whole organism, PED6 fluorescence, gall bladder and intestine (AID 686;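 active = a full or partial loss of lipid-probe fluorescence in the fish gall bladder, intestine or both, judged by eye; inactive = no fluorescence loss, or compound toxic to the fish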;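 note: larvae 5 to 7 days old with five fish per well; signal comes from phospholipase A2 cleavage of quenched PED6 carried via bile; overnight exposure to compound and PED6 before scoring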); details: Zebrafish larvae PED6 lipid processing, fluorescence scoring; screened at 20 µM (by protocol)
# [10] = inhibitors of Chlamydomonas gravitaxis, primary screen, whole organism, Chlamydomonas reinhardtii, WT vs cilia-less mutant, absorbance, 96-well (AID 463189); details: OD600 absorbance, 2 days, at 10 µM, stronger effect = higher value;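 note: 0% = wild type cc124 cells in DMSO and 100% = ciliumless bld1 mutant cells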
# [11] = inhibitors of Sendai virus-induced IRF3 signaling, primary screen, TLR/RLR signaling modifier project, cell-based, Sendai virus stimulus, luciferase, 10K MLSCN set (AID 602276;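 active = inhibition at or above 50% at 10 µM; inactive = inhibition below 50%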;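 note: firefly luciferase from ISG56 promoter only with Renilla not read in this screen; 0% = Sendai virus plus DMSO and 100% = medium plus DMSO without virus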); details: HEK293 RL24 IRF3 luciferase reporter, at 10 µM, stronger effect = higher value
# [12] = inhibitors of poly I:C-induced TLR3 signaling, primary screen, cell-based, poly I:C stimulus, luciferase, 10K MLSCN set (AID 602277;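 active = inhibition of the reporter signal at or above 50%; inactive = inhibition below 50%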); details: HEK293-TLR3 RL24 IRF3 luciferase reporter, at 10 µM, stronger effect = higher value
# [13] = measured here: cell density z-score
# [14] = measured here: nuclear c-Myc green intensity z-score
# [15] = measured here: nuclear pErk red intensity z-score, stronger effect = higher value
Structure (SMILES),cell count [1],inhibition [1],inhibition of aggregation [2],nuclei count [2],inhibition [3],nuclei count [3],"z-score [4, 13]","z-score [4, 14]","z-score [4, 15]",inhibition [5],fluorescence slope [6],NADPH fluorescence slope [7],slope [8],outcome [9],inhibition [10],inhibition [11],inhibition [12]
CC(=O)O[C@H]1C[C@@H]2CC[C@@H]3[C@H](CC[C@@]4(C)[C@H]3C[C@H]([N+]3(C)CCCCC3)[C@@H]4OC(C)=O)[C@@]2(C)C[C@@H]1[N+]1(C)CCCCC1,612,0.4% (inactive),-15.2% (inactive),115%,-24.6% (inactive),114%,-0.612,0.0914,0.638,7.39% (inactive),-0.45 (inactive),2.4e-05 (inactive),0.00404 (inactive),inactive,0.263% (inactive) and 18.9% (inactive),21.9% (inactive),31.6% (inactive)
CC(=O)Nc1nnc(S(N)(=O)=O)s1,660,-4.8% (inactive),-0.3% (inactive),93.8%,-29.7% (inactive),122%,-0.588,-1.08,0.272,13.3% (inactive),-0.462 (inactive),-6.7e-05 (inactive),0.0054 (inactive),active; no signal in intestine only,0.808% (inactive) and -5.65% (inactive),-14.2% (inactive),1.99% (inactive)
OC(CCCN1CCC(O)(c2ccc(Cl)cc2)CC1)c1ccc(F)cc1 (stereo not given),686,-2.4% (inactive),-13.4% (inactive),116%,-82.7% (inactive),118%,1.1,0.439,-0.848,14.6% (inactive),-0.468 (inactive),-6.6e-05 (inactive),0.00402 (inactive),inactive,20.5% (inactive),12.8% (inactive),40.2% (inactive)
COc1ccc(CCN(C)CCCC(C#N)(c2cc(OC)c(OC)c(OC)c2)C(C)C)cc1OC (stereo not given),602,1.1% (inactive),6% (inactive),88.6%,-34.1% (inactive),114%,2.13,0.829,-0.736,30.1% (inactive),-0.466 (inactive),-1e-05 (inactive),0.00502 (inactive),inactive,4.56% (inactive) and -3.63% (inactive),3.72% (inactive),17% (inactive)
CCOC(=O)c1[nH]c2ccc(Br)cc2c1NC(=O)CCN1CCC(C(=O)OCC)CC1,566,-16.7% (inactive),2.2% (inactive),96.4%,-91.6% (inactive),130%,1.13,-1.08,0.103,-0.674% (inactive),-0.523 (inactive),-2.9e-05 (inactive),0.00522 (inactive),inactive,15.3% (inactive),7.83% (inactive),-1.42% (inactive)
CN1CCN(/C=N/c2sc3c(c2C#N)CCCCC3)CC1,536,-4.8% (inactive),2.6% (inactive),116%,-74.7% (inactive),108%,-3.34,0.909,1.9,-4.27% (inactive),-0.42 (inactive),-6e-06 (inactive),0.00496 (inactive),inactive,135% (active),-35.3% (inactive),-83.9% (inactive)
N=c1c(C(=O)NCc2ccccc2)cc2c(=O)n3ccccc3nc2n1Cc1ccco1,365,-3.1% (inactive),-10% (inactive),91.6%,-250% (inactive),133%,0.674,0.212,-1.53,9.39% (inactive),-0.375 (inactive),-4.7e-05 (inactive),0.00267 (inactive),inactive,-4.74% (inactive),-0.117% (inactive),19.6% (inactive)
C[N+](C)(C)CCOP(=O)([O-])OC[C@H](O)CO,713,-2.4% (inactive),-22.9% (inactive),105%,-60.7% (inactive),109%,0.542,0.427,-0.871,15.3% (inactive),-0.472 (inactive),-5.7e-05 (inactive),0.00513 (inactive),inactive,27.2% (inactive),-4.92% (inactive),-2.18% (inactive)
CCCSc1ccc2nc(NC(=O)OC)[nH]c2c1,574,3% (inactive),-22.3% (inactive),15.7%,-115% (inactive),123%,0.0938,0.921,0.811,-5.24% (inactive),-0.486 (inactive),-8.1e-05 (inactive),0.00562 (inactive),inactive,-13.8% (inactive),26.9% (inactive),-19.4% (inactive)
CSc1ccc2c(c1)N(CCC1CCCCN1C)c1ccccc1S2 (stereo not given),643,-2.7% (inactive),4.7% (inactive),89.1%,-54.8% (inactive),119%,0.315,3.44,1.46,-4.44% (inactive),-0.555 (inactive),-5.2e-05 (inactive),0.00348 (inactive),inactive,77.2% (active) and 160% (active),32% (inactive),30% (inactive)
